{"source": "the OligoGym collection"}
{"molecular_target": "ZBTB24", "test": "pooled miR-30 sensor sort-seq; sequence = guide strand", "conditions": "shRNA"}
{"sequence": "TTAACCACAAAGTTTTGTCTAT", "sensor-assay potency score (higher = more potent)": -0.0895}
{"sequence": "TTGTACTTAAAGACCTTGCCAC", "sensor-assay potency score (higher = more potent)": -0.0819}
{"sequence": "TTGCTGTATCGACTCTGGCTTG", "sensor-assay potency score (higher = more potent)": -0.983}
{"sequence": "TTTAGCTGTCTGTTCTGGCTGA", "sensor-assay potency score (higher = more potent)": 0.857}
{"sequence": "TTGGTGGTCAGAGCCTTGCTGC", "sensor-assay potency score (higher = more potent)": -1.29}
{"molecular_target": "ZBTB39", "test": "pooled miR-30 sensor sort-seq; sequence = guide strand", "conditions": "shRNA"}
{"sequence": "TTAGTTTCACACATGTCGCAGG", "sensor-assay potency score (higher = more potent)": -0.128}
{"sequence": "TTCAACACTAGCAAAAACCTGT", "sensor-assay potency score (higher = more potent)": -0.0406}
{"sequence": "AAGTCCACCACATAGGTCCTGG", "sensor-assay potency score (higher = more potent)": -0.52}
{"sequence": "TTAAACACAACACAGAACAGAA", "sensor-assay potency score (higher = more potent)": -0.952}
{"sequence": "TTGCTTGTGAAACAGCCCGGGG", "sensor-assay potency score (higher = more potent)": -1.25}
{"sequence": "TAAGCAGACACCAACATCCCTG", "sensor-assay potency score (higher = more potent)": -0.047}
{"sequence": "TAGTGTTTCAAGCAAAACCATT", "sensor-assay potency score (higher = more potent)": -1.46}
{"sequence": "TAAAGAAACATCAAAATCGAGT", "sensor-assay potency score (higher = more potent)": -0.558}
{"sequence": "TTAGACATCTACTATTTGGGGA", "sensor-assay potency score (higher = more potent)": 0.801}
{"sequence": "TTAAGTACACAGACCACCCAGC", "sensor-assay potency score (higher = more potent)": -0.108}
{"sequence": "TATTATGCTAGAGACAATCTGG", "sensor-assay potency score (higher = more potent)": 0.145}
{"sequence": "TAGAACTTTCTTGCACACCTGG", "sensor-assay potency score (higher = more potent)": -0.103}
{"molecular_target": "ZBTB5", "test": "pooled miR-30 sensor sort-seq; sequence = guide strand", "conditions": "shRNA"}
{"sequence": "TTAAGTAATGTTTACATGCCTT", "sensor-assay potency score (higher = more potent)": -0.579}
{"sequence": "TAGGTTATTTGTGACTTCCAAA", "sensor-assay potency score (higher = more potent)": -1.29}
{"sequence": "ATCAAAACTAGTCTCAACCTGA", "sensor-assay potency score (higher = more potent)": 0.322}
{"sequence": "TTGATAGAACTTTATGATCTGT", "sensor-assay potency score (higher = more potent)": 0.242}
{"sequence": "TTAATCTCACAAGACACTGGTC", "sensor-assay potency score (higher = more potent)": -0.0713}
{"sequence": "TTACAAACTACTTTCTGACTGC", "sensor-assay potency score (higher = more potent)": 0.686}
{"sequence": "TTTGGTTAATCTGTCGTCGAAA", "sensor-assay potency score (higher = more potent)": -0.689}
{"sequence": "TGCACTTTGACAGAACATCTGC", "sensor-assay potency score (higher = more potent)": -0.0496}
{"sequence": "TACAATGACACAATCACAGAGC", "sensor-assay potency score (higher = more potent)": 0.0287}
{"sequence": "TAATCTGTCGTCGAAAACGGTA", "sensor-assay potency score (higher = more potent)": -0.933}
{"sequence": "TACTTGATTACTTCTATGCTAT", "sensor-assay potency score (higher = more potent)": 0.0849}
{"sequence": "TTTTGCATCACTATACAGGGAT", "sensor-assay potency score (higher = more potent)": 0.397}
{"molecular_target": "ZBTB8A", "test": "pooled miR-30 sensor sort-seq; sequence = guide strand", "conditions": "shRNA"}
{"sequence": "TTGACTTATAATGAGTAACTTC", "sensor-assay potency score (higher = more potent)": -0.468}
{"sequence": "TTTCTTTCTCACTAATGTCTAA", "sensor-assay potency score (higher = more potent)": -0.493}
{"sequence": "TTTTTAATGGACTCTTTCCTTG", "sensor-assay potency score (higher = more potent)": -0.893}
{"sequence": "TAGCGAATAATACATTTCGATG", "sensor-assay potency score (higher = more potent)": -1.75}
{"sequence": "TCACAAAATACATCTTGCCTGC", "sensor-assay potency score (higher = more potent)": -0.43}
{"sequence": "TTGTTGAGTATTCTTCTGGGAG", "sensor-assay potency score (higher = more potent)": -0.386}
{"sequence": "TTCAGCATCAATCTGTGCTTGT", "sensor-assay potency score (higher = more potent)": 0.622}
{"sequence": "TAAATCTTTTTCCACAAGCTTG", "sensor-assay potency score (higher = more potent)": -1.26}
{"sequence": "TTCTACAATCTCCACATAGGAT", "sensor-assay potency score (higher = more potent)": -0.772}
{"sequence": "TACACTTATGACATCAGTCATC", "sensor-assay potency score (higher = more potent)": -0.715}
{"sequence": "TAAAAGTCTTACATACACTTAT", "sensor-assay potency score (higher = more potent)": -0.256}
